{"source": "PubChem BioAssay AID651871", "about": "(Sanford-Burnham Center for Chemical Genomics, 2012)", "note": "“And” between values parts separate entries of the source, which are not always exact repeats. Equal entries are not always repeated.", "data": [{"tested_on": "H9c2", "experiment": "cardiomyocyte survival under oxidative or metabolic stress – cell-based, panel, H9c2 and HL-1, ATP luminescence, set 2, SAR follow-up (AID 651871);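 also: cells exposed to stressor for 2 h before ATP readout; reference of the scale not given here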", "details": "H9c2/HL-1 cardiomyocytes, 2-deoxyglucose stress, with 2-deoxyglucose, run 4, at 79 µM (top of the series)", "values": [{"compound": "CCOC(=O)c1cccc(NC(=O)CNC(=O)c2cc(-c3cc(OC)c(OC)c(OC)c3)nc3ccccc23)c1", "activity (protection/inhibition)": "87.2%"}, {"compound": "COc1ccc2nc(-c3cc(OC)c(OC)c(OC)c3)cc(C(=O)NCC(=O)Nc3ccc(C(C)=O)cc3)c2c1", "activity (protection/inhibition)": "80.7%"}, {"compound": "COc1ccc2c(c1OC)C(=O)N1c3ccccc3C(=O)N(Cc3cccc(Cl)c3Cl)C21", "note": "(stereo not drawn)", "activity (protection/inhibition)": "57.7% and -8.42%"}]}]}
